Screen size: about 2,100 compounds; about 590 (28%) were called active. Not shown: some 42% with an inconclusive outcome. The list shows a part of the results. A number with no mark means an inactive call. The call rests on the fitted dose curve; in most records, active means well fitted inhibition curve with a large enough effect; inconclusive means small, poorly fitted or top-dose-only effect; inactive means flat fitted curve, though single readings scatter.
Potency means the concentration at half of the fitted maximal effect.

Chain of DNA dC->dU-editing enzyme APOBEC-3F (Homo sapiens) (Q8IUX4 whole entry, looked up): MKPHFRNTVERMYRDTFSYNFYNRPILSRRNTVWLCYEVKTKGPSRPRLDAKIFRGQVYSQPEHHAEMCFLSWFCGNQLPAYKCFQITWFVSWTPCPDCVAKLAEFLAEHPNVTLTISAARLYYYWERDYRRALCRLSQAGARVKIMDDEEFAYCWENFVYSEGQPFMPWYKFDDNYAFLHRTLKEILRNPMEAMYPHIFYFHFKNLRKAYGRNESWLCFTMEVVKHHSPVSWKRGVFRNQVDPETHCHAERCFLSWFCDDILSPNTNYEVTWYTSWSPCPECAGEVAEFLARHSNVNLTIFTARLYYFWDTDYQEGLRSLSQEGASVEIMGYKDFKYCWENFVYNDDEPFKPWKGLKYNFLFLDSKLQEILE

For the experiment, the target named is DNA dC->dU-editing enzyme APOBEC-3F (Homo sapiens) (UniProt Q8IUX4). In words: qHTS for inhibitors of Vif-A3F interactions: Cherry picks. Further: nearly all actives have a fitted effect of over 70% in size.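 On max response: % of control where 0% means no effect; active compounds raise eYFP fluorescence by blocking Vif-driven A3F loss.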 The note with it: HeLa A3F-eYFP + Vif (tagged APOBEC3F with the HIV-1 protein that degrades it), eYFP fluorescence, 24 h. Put shortly:
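HeLa cells stably expressing A3F-eYFP plus Vif, cultured overnight, then exposed to compounds at several concentrations for 24 h at 37 deg C. Reduced Vif-driven degradation read as rising eYFP fluorescence (488 nm ex/500-530 nm em) by laser-scanning cytometry; MG132 as positive control.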
Background: Quantitative high-throughput screening tests each substance at several concentrations.
Consider `N#Cc1c(Nc2ccccc2)[n+]([O-])c2ccc(Cl)cc2[n+]1[O-]`, for which the max response is -2.22%. Same read-out and setting: to `Oc1ccc(C=NNC(=S)Nc2ccc(F)cc2)c(O)c1` belongs -2.9%. Same read-out and setting: to `S=C(NN=Cc1ccccn1)Nc1ccccn1` belongs 1.89%. With `Clc1ccc(/C=N/NC2=Nc3cccc4cccc2c34)cc1`, the Potency is 14.6 µM (active).

`Cc1csc(NC(=O)CCC(=O)N(CC(=O)NC2CCCC2)Cc2ccccc2)n1`: the max response was 0.176%.

As to `COc1ccc(C2CC(c3ccncc3)=NN2c2ccc(S(N)(=O)=O)cc2)cc1` (stereo not given), the Potency was 16.4 µM (active). As to `CCS(=O)(=O)N1N=C(c2ccc(C)cc2)CC1c1cc2ccc(OC)cc2nc1Cl` (stereo not given), the max response is -11.9%.

Turning to `C(=C\c1c[nH]c2ccccc12)/c1nccc2ccccc12`, the Potency is 10.3 µM (active). For the molecule `C(=Cc1c[nH]c2ccccc12)c1nccc2ccccc12`, the Potency was 20.6 µM (active). Still for that read-out and setting: to `Cc1ccc2c(/C=C/c3c[nH]c4ccccc34)ccnc2c1C` belongs 14.6 µM (active). As for `c1ccc2c(c1)nc(N1CCOCC1)c1nnnn12`, the max response was -7.94%.

For the molecule `O=C(Nc1ncccn1)c1ccc([N+](=O)[O-])o1`, the max response is -18.8%. Turning to `N#CCc1ccc(NC(=O)/C=C/c2ccc([N+](=O)[O-])o2)cc1`, the Potency was 4.11 µM (active). On to `COC(=O)c1sc(NC(=O)c2ccc([N+](=O)[O-])o2)c(C#N)c1C`, for which the max response was -29.9%.

In the case of `CCOC(=O)CCc1ccc(NC(=O)/C=C/c2ccc([N+](=O)[O-])o2)cc1`, the Potency was 8.2 µM (active).

`O=[N+]([O-])c1ccccc1C=NNC(=S)NN=Cc1ccccc1[N+](=O)[O-]`: the max response was -27.9%. The same measure, in the same setting: to `CCN1C/C(=C/c2cccc([N+](=O)[O-])c2)C(=O)/C(=C/c2cccc([N+](=O)[O-])c2)C1` belongs -17.2%.

As to `Nc1ccccc1C=C1Cc2ccccc2C1=O`, the Potency is 11.6 µM (active). Same read-out and setting: the figure for `O=C1C(=Cc2ccccc2[N+](=O)[O-])Cc2ccccc21` is 18.4 µM (active). As for `CC(NC(=S)Nc1cccc(C(F)(F)F)c1)C(C)(C)C` (stereo not given), the max response was 1.09%. The same measure, in the same setting: the figure for `Cc1[nH][nH]c(=O)c1C(c1c(C)[nH][nH]c1=O)c1cn(Cc2ccccc2Cl)c2ccccc12` is -24.8%. For the molecule `Cc1ccc2nc(/C(C#N)=C/c3ccc(O)c(O)c3)[nH]c2c1`, the Potency was 15.8 µM (active). For the molecule `COc1cc(/C=C(\C#N)c2nc3ccc(C)cc3[nH]2)ccc1OC(C)C`, the Potency is 20.6 µM (active). On to `C=CCNC(=S)N/N=C/c1ccc(C)cc1C`, for which the max response is -2.08%.

In the case of `COc1ccccc1NS(=O)(=O)c1cc([N+](=O)[O-])ccc1N/N=C/c1c[nH]c2ccccc12`, the Potency was 13 µM (active). The same measure, in the same setting: to `COc1ccccc1NS(=O)(=O)c1cc([N+](=O)[O-])ccc1N/N=C/c1c(C)[nH]c2ccccc12` belongs 1.98 µM (active); to `Cc1[nH]c2ccccc2c1/C=N/Nc1ccc([N+](=O)[O-])cc1`, 18.4 µM (active). For the molecule `CCN(CC)c1ccc(NC(=O)c2ccc(=O)[nH]c2)cc1S(=O)(=O)Nc1ccccc1OC`, the max response is -20.2%. For `O=[N+]([O-])c1ccc(N/N=C/c2c[nH]c3ccccc23)cc1`, the Potency is 14.6 µM (active).

As to `O=C(N/N=C/c1c[nH]c2ccccc12)C1COc2ccccc2O1` (stereo not given), the max response is 4.43%. `COc1ccc(N/C=C/C(=O)c2sc(-c3ccccc3)nc2C)cc1`: the max response is -17.8%. In the case of `Cc1cccc(N=C2NC(=O)/C(=C/c3cccn3C)S2)c1`, the max response was -9.23%. Same read-out and setting: to `O=C(N/N=C/c1ccc([N+](=O)[O-])o1)c1cn2ccc3ccccc3c2n1` belongs -11.2%.

For the molecule `Cc1sc2nc(CSCC(=O)Nc3ccccc3C#N)[nH]c(=O)c2c1C`, the max response was -12.7%.

For the molecule `N#CC1=C(N)Oc2c(sc3ccccc23)C1c1ccco1` (stereo not given), the max response was -18.3%.

In the case of `C/C(=N\NC(=S)NC(C)C)c1ccc(C(C)(C)C)cc1`, the max response is -1.78%. In the case of `CCCCN(CCC(=O)O)c1ccc(/C=C/c2ccnc3ccccc23)cc1`, the Potency was 18.4 µM (active). On the same count and under the same terms, the figure for `CCSC1=N/C(=C\C=C2/Oc3ccccc3N2CC)C(=O)S1` is 20.6 µM (active); for `CCCOc1ccc(C(=O)Nc2cccc(NC(=O)c3ccc(Cl)cc3Cl)c2)cc1` it is 16.4 µM (active).

For `O=S(=O)(Nc1ccc(C(O)(C(F)(F)F)C(F)(F)F)cc1)c1ccc(Cl)c2nonc12`, the Potency was 12.5 µM (active).

`Cc1ccc2c(c1)Sc1c(ccc3ccccc13)N2`: the Potency was 16.4 µM (active). As for `CN1CCc2c(sc3c2C(=O)NC(c2ccc(-c4ccc(Cl)cc4)o2)N3)C1` (stereo not given), the max response is -10.4%.

In the case of `COc1cc(OC)cc(C(=O)Nc2ccccc2C(=O)NC2CC2)c1`, the max response was -22.6%.

As for `Cc1cc2ccccn2c1C(=O)c1ccc([N+](=O)[O-])o1`, the Potency is 11.6 µM (active). As to `CCN(CC)c1ccc(/C=N/NC(=S)NC)c(O)c1`, the max response was -6.91%.

As to `CC(NC(=O)/C(C#N)=C/c1ccc([N+](=O)[O-])o1)c1ccccc1` (stereo not given), the Potency is 7.31 µM (active). Take `C=CCN1C(=O)/C(=C/c2ccc(O)c(OC)c2)S/C1=N/c1nccs1`: the max response is -0.164%. Take `O=C(c1ccccc1)C1C(=O)c2ccccc2C1=O`: the max response was 2.89%. For the molecule `C=CCN=c1scc(-c2ccc(F)cc2)n1/N=C/c1ccccn1`, the max response is 5.22%.

On to `O=C(/C=C/c1ccccc1)Nc1ncn[nH]1`, for which the max response was -21.2%. As for `O=C(CSc1nc(-c2ccco2)cc(C(F)(F)F)n1)Nc1cccnc1`, the max response was -24.4%. Take `Cn1c(=O)c2c(nc(NC3CCCC3)n2C)n(C)c1=O`: the max response is -0.225%. The same measure, in the same setting: to `CCOC(=O)N1CCC(Nc2nc3ccccc3n3nnnc23)CC1` belongs -9.96%. Regarding `COc1ccc(-c2cnc3c(NC=O)cc(-c4ccccc4)cn23)cc1OC`, the Potency was 4.98 µM (active). With `COc1cc(/C=C(\C#N)c2nc3ccccc3s2)ccc1OCC(=O)Nc1ccccc1`, the Potency was 14 µM (active). Regarding `Cc1ccc(Nc2nc(Cl)c(C=O)s2)cc1Cl`, the Potency is 23.1 µM (active). In the case of `C/C(=N/NC(N)=S)c1ccc(Br)s1`, the max response was 1.12%. Turning to `CC(C)NC(=S)N/N=C1\CCCCc2ccccc21`, the max response was 2.14%.

As to `CN1/C(=C\C=C2/SC(=S)NC2=O)C(C)(C)c2ccccc21`, the Potency is 4.44 µM (active). For the molecule `CCOC(=O)c1cnc(-n2nc(C)cc2C)nc1NNc1nc(-c2ccccc2)cc(-c2ccccc2)n1`, the max response was 6.49%.

For the origin of these results see PubChem BioAssay AID651814 (National Center for Advancing Translational Sciences (NCATS), 2012).
